Assay results from PubChem BioAssay AID1259318 (Sanford-Burnham Center for Chemical Genomics, 2017).
Out of some 370,000 compounds screened, about 3,000 (0.81%) were called active. The sample as a whole holds a higher share of actives than the screen did. A number with no mark means an inactive call.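 The calls were made as follows: active = activity above about 14% (limit read from the data; passing the limit was not always enough); inactive = the rest.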

Molecular target: Nuclear receptor subfamily 1 group D member 1 (Homo sapiens) (UniProt P20393)
Sequence (P20393 whole entry, looked up): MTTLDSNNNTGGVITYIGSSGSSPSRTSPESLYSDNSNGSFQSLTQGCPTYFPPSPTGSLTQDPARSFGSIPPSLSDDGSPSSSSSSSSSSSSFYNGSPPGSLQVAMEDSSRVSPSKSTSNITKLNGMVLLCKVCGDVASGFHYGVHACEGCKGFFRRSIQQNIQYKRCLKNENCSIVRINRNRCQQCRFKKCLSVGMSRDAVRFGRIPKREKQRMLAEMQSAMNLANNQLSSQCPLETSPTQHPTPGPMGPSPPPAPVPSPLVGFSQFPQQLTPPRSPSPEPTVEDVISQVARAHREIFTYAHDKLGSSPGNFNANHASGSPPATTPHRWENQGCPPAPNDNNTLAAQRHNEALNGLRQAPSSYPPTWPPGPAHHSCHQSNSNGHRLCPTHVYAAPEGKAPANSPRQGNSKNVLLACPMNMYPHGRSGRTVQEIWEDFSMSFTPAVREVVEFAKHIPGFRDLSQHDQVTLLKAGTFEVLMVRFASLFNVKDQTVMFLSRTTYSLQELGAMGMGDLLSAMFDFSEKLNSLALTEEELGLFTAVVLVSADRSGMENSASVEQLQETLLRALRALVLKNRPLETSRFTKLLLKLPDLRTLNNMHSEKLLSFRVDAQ
Assay: Rev-erbα–DNA interaction modulation – biochemical, FITC-DNA, fluorescence polarization, uHTS, primary screen (AID 1259318);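 also: 0% = DMSO wells with 35 nM protein and 100% = DMSO wells with 750 nM protein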
Details: Rev-erbα–FITC-DNA binding, 90 min, at 10 µM, hits give high values

Compound | activity
Cc1cc(NC(=O)CSC2=NS(=O)(=O)c3cc(Cl)ccc3N2)no1 | -5.75%
Cc1cccc(N(CC(=O)Nc2ccc(-c3nc4ccc(C)cc4s3)cc2)S(C)(=O)=O)c1 | 35.6% (active)
COc1cc(OC)cc(-c2c(C#Cc3ccsc3)c3cc(-c4ccc(OC)cc4F)ccc3n2C)c1 | -0.12%
COc1ccc(CNC(=O)c2nnn(CC(=O)Nc3cc(C)cc(C)c3)c2N)cc1 | 33.3% (active)
COCCNc1nc(-c2ccccc2)nc2c1oc1ccccc12 | 7.87%
Cc1ccc(C)c2c1cc(C)c1nnc(SCC(=O)Nc3cccc(C(=O)O)c3)n12 | -2.26%
O=C(COC(=O)Cn1cnc2ccccc21)Nc1cccc2c1C(=O)c1ccccc1C2=O | -19.3%
C[C@@H](CN1C2=NC[C@@H](Cc3ccccc3)N2C[C@H]1Cc1ccc(O)cc1)NC(=O)CCC1CCCCC1 | -3.34%
Cc1cc(Br)cn2c(Cc3ccccc3C(F)(F)F)c(C3CCCCC3)nc12 | -1.46%
O=C(N[C@H]1CC[C@H](CC(=O)N2CCCCC2)O[C@@H]1CO)c1cccc(F)c1 | 3.8%
CCOc1ccc(NC(=O)CSc2nncn2C)cc1 | 3.05%
O=c1cc(Cl)c2ccccc2n1-c1ccccc1 | -2.63%
COCC(=O)N[C@@H]1C[C@@H]2O[C@@H](CO)CC[C@@H]2O[C@@H]1CCc1ccc(-c2ccccc2)cc1 | -1.13%
CCOC(=O)C1CCN(C(=O)C(C)(C)NC(=O)Nc2ccccc2Cl)CC1 | -6.49%
COC(=O)c1cc(S(=O)(=O)N2CCN(c3cc(C)ccc3C)CC2)c[nH]1 | 11.2%
CC(C(=O)O)c1ccc(C2CCCCC2)c2ccccc12 (stereo not drawn) | -0.34%
O=C1CCCC2=C1C(c1ccccc1)n1c(s/c(=C/c3cccc(F)c3)c1=O)=N2 (stereo not drawn) | 35% (active)
CCC(C)[C@H]1COCCS(=O)(=O)N1Cc1ccc(C)cc1 (stereo partly drawn) | -5%
CCOC(=O)CNC(=O)CSc1ccc2nnc(-c3cccnc3)n2n1 | 3.05%
CCOC(=O)c1cn[nH]c1NC(=S)Nc1ccccc1 | -3.54%

Compound | activity
Cc1cc(=O)oc(C)c1C(=O)NC1CC(C)(C)NC(C)(C)C1 | -3.78%
COc1cc(OC)c2c(-c3cccc(-c4cccc(N)c4)c3)cc(=O)oc2c1 | -9.12%
COc1ccc(-n2nc(C(=O)NCC(=O)Nc3cccc(C)n3)c3ccccc3c2=O)cc1 | 29.5% (active)
O=C(c1cccs1)N1CCCC(c2nc(-c3ccc(F)cc3)no2)C1 (stereo not drawn) | 1.09%
Cc1cc(Cl)ccc1NNC(=O)c1snnc1C | 3.67%
Cc1cc(C(F)(F)F)nc(SCC(=O)Nc2nccs2)n1 | -6.74%
O=S(=O)(c1ccccc1)N1CCC(c2nc3ccccc3o2)CC1 | -9.25%
COCCn1c(C)cc(C(=O)COC(=O)/C=C/c2cccc(OC)c2)c1C | 6.09%
C=CCNC(=S)/N=c1/ccccn1Cc1ccccc1 | 3.96%
Cc1[nH]c2ccccc2c1CC(=O)Nc1ccc(Nc2cccnc2)c(-c2cccc(Cl)c2)c1 | 3.32%
O=[N+]([O-])/C=C1\CCCCCN1 | -3.45%
COc1ccc(CCNC(=O)CCC(=O)NC2CCCCC2)cc1OC | -2.47%
Cc1ccc(SCC2=NNC(=O)C2)cc1 | -1.27%
COc1ccc(-c2csc3ncnc(Oc4ccc5c(C)cc(=O)oc5c4)c23)cc1 | 3.46%
CC(C)NC(=O)COCc1cc(-c2ccc3c(c2)OCO3)on1 | 3.84%
O=C(COC(=O)c1cccc(Cl)c1)NC1CCCCCCC1 | -7.98%
CC12CCC(=O)C=C1CCC1C2[C@@H](O)CC2(C)C1CC[C@]2(O)C(=O)COP(=O)(O)O (stereo partly drawn) | 1.93%
Cc1cc(NC(=O)CSc2nc3cc(Cl)ccc3c(=O)n2Cc2ccco2)no1 | 20.1% (active)
CN(C)c1ccc(/C=C2\NC(=S)N(Cc3ccccc3)C2=O)cc1 | 40.1% (active)
COc1ccc(/C=C2\SC(=S)N(CCCC(=O)NC3CCCC3)C2=O)cc1OC | 40.1% (active)

Compound | activity
COc1ccc(C2(C#N)CCC(C(=O)O)CC2)cc1OC1CCCC1 (stereo not drawn) | -2.5%
CN(C)S(=O)(=O)c1ccc(N2CCCC2)c(C(=O)Nc2ccc(Br)cc2F)c1 | 23.1% (active)
COc1ccc(CC(=O)Nc2ccc(-c3nnc(-c4ccc(C)cc4)o3)cc2)cc1 | 26.4% (active)
Cc1ccc(-c2ccc(CN3C(C)C(=O)N(Cc4cn(CCC5OCCCO5)nn4)CCS3(=O)=O)cc2)cc1 (stereo not drawn) | 1.81%
CC1(Cc2cccc(C#N)c2)C(=O)Nc2ccc(-c3cccc(C(F)(F)F)c3)cc21 (stereo not drawn) | 0.78%
C=CCOC/C=C/C#CCN(CC=C)Cc1ccc(OC)cc1OC | 6.98%
Oc1ccc2ccc3cccc[n+]3c2c1 | 34.3% (active)
O=C(CSc1nc2ccccc2c(=O)n1CCCO)NC1CC1 | 4.03%
Cc1nonc1NC(=O)CSc1nc2ccccc2cc1C#N | 39.8% (active)
COc1ccccc1NC(=O)c1cc(N2C(=O)C3C4CCC(C4)C3C2=O)ccc1Cl (stereo not drawn) | -4.24%
COc1ccc(-c2csc3ncnc(N4CCN(S(=O)(=O)c5ccccc5C#N)CC4)c23)cc1 | 28.3% (active)
CCCCNC(=O)CSc1nc2n[nH]c(C)c2c(=N)n1-c1cccc(Cl)c1C | 23.1% (active)
Cc1cc(C(C)(C)C)n2nc(C)c(-c3ccccc3)c2n1 | 31.7% (active)
O=C(CC12CC3CC(CC(C3)C1)C2)NCc1ccco1 | -3.49%
O=C(O[C@@H]1[C@H](Cc2ccccc2)NS(=O)(=O)[C@H]2C[C@@H]3C=C[C@]12O3)c1ccccc1Br | 4.17%
CC(C)(C)c1ccc(S(=O)(=O)N2CCN(C(=O)c3ccc4c(c3)C(=O)N(Cc3ccncc3)C4=O)CC2)cc1 | -6.31%
COc1ccccc1CCNC(=O)C1CCN(c2nc(C)cc(C)n2)CC1 | 2.47%
O=C(Cn1c(=O)sc2ccccc21)Nc1ccc2c(c1)OCCO2 | 2.42%
